Molecules are shown by their SMILES. Records with an inconclusive call do not appear. Where a call stands in place of a potency, no number is given. Active and inactive are the calls of the source. Calls come from the whole dose curve; as a rule, active = well fitted inhibition curve with a large enough effect; inconclusive = small, poorly fitted or top-dose-only effect; inactive = flat fitted curve, though single readings scatter.

Data on six molecules can be found in PubChem BioAssay (NCATS).
Potency is the fitted concentration of half-maximal effect.

Tested on in the first assay: not listed separately
Nature of the assay: Drug repurposing screens with cells derived from glioblastoma tumor samples (AID 1345199). Note: nearly all actives have a fitted effect of over 40% in size. The conditions noted are these: GBM patient neurospheres viability, ATP luminescence, 48 h; tumour line B. In a few lines: (§1)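 Primary testing used CD133+ neurospheres from four GBM patients, seven concentrations, 48 h exposure and ATP-based viability; confirmation added three slower-growing patient lines.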
Regarding `C=CCN1CC[C@]23CCCC[C@H]2[C@H]1Cc1ccc(O)cc13`, the Potency is 35.5 µM (active). As for `Clc1ccc(C(OCCN2CCCCC2)c2ccccc2)cc1` (stereo unspecified), the Potency was 10 µM (active).

On to `CN(C)C(=S)SSC(=S)N(C)C`, for which the Potency is 35.5 µM (active).

In a further assay the test system is astro (control astrocytes). The description is as above. The note with it: viability, ATP luminescence, 48 h; series mostly up to 45.9 µM. In a few lines: as §1
For the molecule `C[N+]1(C)[C@@H]2CC[C@H]1CC(OC(=O)C(CO)c1ccccc1)C2` (stereo partly specified), the Potency result is “inactive”. With `CCC1(c2ccccc2)CCC(=O)NC1=O` (stereo unspecified), the Potency result was “inactive”. Take `CNC(=O)NC(O)C(Cl)(Cl)Cl` (stereo unspecified): the Potency entry is “inactive”.
